Sampled rows, rich in hits. Any-hit rate of the full collection: about 4.1%.
Bead autofluor = flagged as autofluorescent in microsphere protease counterscreen; AID 624483; hit rate 3.1% among 360,000; fluorescence intensity (concentration not given with the values); compound autofluorescence counterscreen, microsphere flow cytometry; stronger effect = higher value; in the data active = fluorescence intensity above about 16000; inconclusive = no clear call, values can overlap the other calls
DUSP3 inh = blocks human VHR1 dual specificity phosphatase | P51452 | recombinant VHR phosphatase, pNPP absorbance | inhibition, % at 13.3 µM | hit rate 0.52% among 290,000; in the data active = inhibition above about 50%
Target sequence (P51452 whole entry, looked up): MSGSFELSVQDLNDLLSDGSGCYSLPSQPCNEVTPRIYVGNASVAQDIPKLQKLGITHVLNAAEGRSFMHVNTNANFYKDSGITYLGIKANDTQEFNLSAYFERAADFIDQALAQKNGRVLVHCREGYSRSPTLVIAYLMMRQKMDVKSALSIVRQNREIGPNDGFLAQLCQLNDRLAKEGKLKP
BoNT-F LC inh = inhibitors of Botulinum neurotoxin F light chain protease; hit rate 0.22% among 360,000; Multiplex microsphere protease cleavage assay, flow cytometry; inhibition, % at 10 µM; in the data active = inhibition above about 35%, passing the limit was not always enough; inconclusive = no clear call, values can overlap the other calls; also: plate controls were buffer without enzyme for full effect and enzyme alone for no effect
Anthrax LF prot = anthrax lethal factor protease inhibition | P15917 | multiplex microsphere protease cleavage assay, LF | inhibition, % at 10 µM | hit rate 0.12% among 360,000; also: plate controls were buffer without enzyme for full effect and enzyme alone for no effect
MazEF act = increases E. coli MazEF RNase cleavage of RNA | P0AE70 | FAM/BHQ RNA-DNA oligo cleavage fluorescence, 5 h | activation, % at 20 µM | hit rate 0.32% among 350,000; in the data active = activation above about 50%
Target sequence (P0AE70 whole entry, looked up): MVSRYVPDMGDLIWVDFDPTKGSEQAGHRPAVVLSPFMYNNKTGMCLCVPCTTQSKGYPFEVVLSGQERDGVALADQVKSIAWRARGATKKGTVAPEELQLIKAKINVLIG
BoNT-A LC inh2 = blocks Botulinum neurotoxin A light chain protease; multiplex microsphere protease substrate cleavage, flow cytometry; inhibition, % at 10 µM; hit rate 0.17% among 360,000; AID 588499; also: plate controls were buffer without enzyme for full effect and enzyme alone for no effect
An asterisk follows results filed as active. Rule as the data show it, unless noted: active = inhibition above about 30%; inconclusive = no clear call, values can overlap the other calls; inactive = below that.

For COc1ccc(-c2c3c(=O)n(C)c(=O)n(C)c3cn2-c2ccccc2)cc1 the results were Bead autofluor 2852, DUSP3 inh 12, BoNT-F LC inh -12, Anthrax LF prot -1, MazEF act 2 and BoNT-A LC inh2 0.
S=C(Nc1ccc(Cl)c(Cl)c1)NC1CCCCC1 was read as Bead autofluor 21140*, DUSP3 inh 11, BoNT-F LC inh -5, Anthrax LF prot 1, MazEF act 22 and BoNT-A LC inh2 -2.
CCOC(=O)C1CN(S(=O)(=O)c2ccccc2)C1 was read as Bead autofluor 9249, DUSP3 inh 21, BoNT-F LC inh -12, Anthrax LF prot 0, MazEF act -1 and BoNT-A LC inh2 0.
`Cc1ccc(NC(=O)C(=O)NN=C2CCCC2)cc1C` gave Bead autofluor 4447, DUSP3 inh 24, BoNT-F LC inh 4, Anthrax LF prot -9, MazEF act 4 and BoNT-A LC inh2 0.
`COc1ccc(CC(=O)NC2CCN(CC(=O)Nc3ccc4c(c3)OCCO4)CC2)cc1OC` gave Bead autofluor 23401*, DUSP3 inh 6, BoNT-F LC inh -4, Anthrax LF prot -4, MazEF act -1 and BoNT-A LC inh2 -1.
`Cc1c(N=Cc2cc3c(cc2Cl)OCO3)c(=O)n(-c2ccccc2)n1C` gave Bead autofluor 23177*, DUSP3 inh 24, BoNT-F LC inh 0, Anthrax LF prot -3, MazEF act 5 and BoNT-A LC inh2 1.
O=C(CNC(=O)c1cccc(F)c1)N/N=C/c1cccs1 was read as Bead autofluor 3681, DUSP3 inh 10, BoNT-F LC inh 27, Anthrax LF prot -7, MazEF act 2 and BoNT-A LC inh2 -2.
`CCS(=O)(=O)NCc1ccc2c(c1)cc(C)n2C` gave Bead autofluor 4442, DUSP3 inh 2, BoNT-F LC inh -116, Anthrax LF prot -72, MazEF act 19 and BoNT-A LC inh2 10.
COc1ccc(NC(=O)C(C)N2c3cccc4cccc(c34)S2(=O)=O)cc1 (stereo not drawn) was read as Bead autofluor 22225*, DUSP3 inh 12, BoNT-F LC inh -1, Anthrax LF prot -1, MazEF act -9 and BoNT-A LC inh2 2.
`Cn1c(Cc2cccs2)nnc1SCC(=O)N1CCCc2ccccc21` gave Bead autofluor 4080, DUSP3 inh 22, BoNT-F LC inh -15, Anthrax LF prot 0, MazEF act -1 and BoNT-A LC inh2 1.
Cc1cccc(C(=O)OCc2cc3ccccc3[nH]c2=O)c1 was read as DUSP3 inh 6 and MazEF act 77*.
Screening CN(C)c1ccc(CNn2cnnc2SCC(=O)NC(C)(C)C)cc1 returned Bead autofluor 4255, DUSP3 inh 24, BoNT-F LC inh 0, Anthrax LF prot -2, MazEF act 1 and BoNT-A LC inh2 0.
COCCn1c(SCC(=O)OC(C)C)nnc1-c1ccccc1 was read as Bead autofluor 24184*, DUSP3 inh 10, BoNT-F LC inh -3, Anthrax LF prot -7, MazEF act 0 and BoNT-A LC inh2 -3.
Screening Cc1ccc(CS(=O)(=O)c2nsc(C)c2C#N)cc1 returned Bead autofluor 2634, DUSP3 inh 12, BoNT-F LC inh -2, Anthrax LF prot -1, MazEF act -1 and BoNT-A LC inh2 -1.
CCN(CC)CCN1C(=O)c2ccccc2NC1c1ccc(C)cc1 (stereo not drawn) was read as Bead autofluor 23099*, DUSP3 inh 15, BoNT-F LC inh 2, Anthrax LF prot -4, MazEF act 7 and BoNT-A LC inh2 inconclusive.
Nc1nnc(CCCCCc2nnc(N)s2)s1 was read as Bead autofluor 4328, DUSP3 inh 7, BoNT-F LC inh 4, Anthrax LF prot 0, MazEF act -2 and BoNT-A LC inh2 0.
For COc1ccc(C(C)=O)cc1CN1C(=O)NC2(CCCCC2)C1=O the results were Bead autofluor 2657, DUSP3 inh 27, BoNT-F LC inh -6, Anthrax LF prot -1, MazEF act 2 and BoNT-A LC inh2 -1.
`Cc1nc2ncnn2c(C)c1CCC(=O)N1CCOCC1` gave Bead autofluor 22539*, DUSP3 inh 11, BoNT-F LC inh 5, Anthrax LF prot -5, MazEF act -1 and BoNT-A LC inh2 2.
`O=C(CC(C(=O)O)N1CCOCC1)Nc1ccc(Cl)cc1` (stereo not drawn) gave Bead autofluor 19713*, DUSP3 inh 23, BoNT-F LC inh 2, Anthrax LF prot 0, MazEF act -1 and BoNT-A LC inh2 1.
O=C(Nc1cc(Sc2nc3ccccc3s2)cc([N+](=O)[O-])c1)c1ccccc1 was read as Bead autofluor 3325, DUSP3 inh 13, BoNT-F LC inh -14, Anthrax LF prot -2, MazEF act 11 and BoNT-A LC inh2 -2.
For CC(=O)Nc1cccc2ncccc12 the results were Bead autofluor 7485, DUSP3 inh 3, BoNT-F LC inh 4, Anthrax LF prot 0, MazEF act 4 and BoNT-A LC inh2 0.
Cn1cc(C(=O)NCCN2CCN(c3cccc(Cl)c3)CC2)c2c3ccccc3n(C)c2c1=O was read as Bead autofluor 23347*, DUSP3 inh -4, BoNT-F LC inh -2, Anthrax LF prot -3, MazEF act 3 and BoNT-A LC inh2 -1.
Screening CCN(CC)c1ccc2cc(-c3nnc(-c4ccncc4)o3)c(=O)oc2c1 returned Bead autofluor 24761*, DUSP3 inh -16, BoNT-F LC inh 6, Anthrax LF prot 13, MazEF act inactive and BoNT-A LC inh2 3.
COc1ccc(N2CCN(S(=O)(=O)c3cccc(C(F)(F)F)c3)CC2)cc1 was read as Bead autofluor 20076*, DUSP3 inh 6, BoNT-F LC inh -4, Anthrax LF prot -11, MazEF act 0 and BoNT-A LC inh2 1.
Screening CC(C)(C)c1ccc(C(=O)CCCSC2=C(C#N)C(c3ccco3)C3=C(CCCC3=O)N2)cc1 (stereo not drawn) returned Bead autofluor 23545*, DUSP3 inh 12, BoNT-F LC inh -6, Anthrax LF prot -5, MazEF act -8 and BoNT-A LC inh2 inconclusive.
For COc1cccc(N/C(SC)=C(/C#N)C(N)=O)c1 the results were Bead autofluor 23601*, DUSP3 inh 10, BoNT-F LC inh -2, Anthrax LF prot -4, MazEF act -6 and BoNT-A LC inh2 -2.
For Cc1ccc(C(=O)c2ccc(C)cc2)cc1 the results were Bead autofluor 3154, DUSP3 inh 17, BoNT-F LC inh -2, Anthrax LF prot 1, MazEF act -9 and BoNT-A LC inh2 0.
`CCN1CCN(C(c2cccs2)C(C)NC(=O)c2ccccc2)CC1` (stereo not drawn) gave Bead autofluor 5988, DUSP3 inh 35, BoNT-F LC inh 6, Anthrax LF prot 4, MazEF act 7 and BoNT-A LC inh2 0.

Compound activity as filed in PubChem BioAssay.
